# Sampled rows, rich in hits. Any-hit rate of the full collection: about 0.2%.
# PvdQ acylase = P. aeruginosa PvdQ acylase inhibition. purified PvdQ acylase, fluorescence plate reader. inhibition, % at 10 µM. 340,000 tested, 0.063% active. AID 488965; in the data active = inhibition above about 30%, passing the limit was not always enough;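 also: 0% = vehicle neutral wells and 100% = reference inhibitor wells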
# PDI inh = PDI (human) enzyme inhibition; P07237; inhibition, % at 10 µM; 350,000 tested, 0.052% active; AID 588391; PDI insulin aggregation turbidity, A650, 90 min;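 active = mean inhibition across replicates of 30% or more, whatever share of single replicates reach that level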
# CaV13 ICDI inh = Primary screen for inhibitors of IQ motif and Ca2+-dependent inactivation inhibitor domain binding in CACNA1D, Förster resonance energy transfer in living cells, …. HEK cells, CFP/YFP FRET ICDI-IQ, plate reader, 10 min; percent FRET-ratio fall versus neutral wells. 340,000 tested, 0.098% active. inhibition, % at 12.3 µM;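 active = mean replicate inhibition of at least 30% and at least 1% of replicates passing that level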;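 also: 0% = median of the neutral control wells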
# ERp5 block = blocks human ERp5 reductase activity on insulin | Q15084 | ERp5 insulin aggregation, absorbance 650 nm, 90 min | inhibition, % at 9.99 µM | 350,000 tested, 0.05% active;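 active = mean replicate inhibition above about 25%, with every replicate also reaching it, limit read from the data, passing the limit was not always enough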
# Target sequence (Q15084 whole entry, looked up): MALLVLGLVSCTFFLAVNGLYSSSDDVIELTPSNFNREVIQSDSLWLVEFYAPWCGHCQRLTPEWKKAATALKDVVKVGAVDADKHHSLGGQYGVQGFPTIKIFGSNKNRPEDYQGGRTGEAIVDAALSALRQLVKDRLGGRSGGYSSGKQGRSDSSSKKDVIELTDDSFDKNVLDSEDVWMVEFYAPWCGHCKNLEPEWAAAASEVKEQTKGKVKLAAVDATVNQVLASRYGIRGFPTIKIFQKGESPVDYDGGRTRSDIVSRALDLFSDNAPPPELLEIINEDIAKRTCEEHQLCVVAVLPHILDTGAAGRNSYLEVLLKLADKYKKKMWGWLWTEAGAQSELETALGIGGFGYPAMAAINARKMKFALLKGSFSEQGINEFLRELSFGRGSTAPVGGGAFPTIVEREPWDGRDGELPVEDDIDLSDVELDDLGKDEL
# * marks the source's active call; other numbers are inactive results; u = inconclusive; x = not tested or not shown; + = active, no number; ! = repeats disagree.
SMILES,PvdQ acylase,PDI inh,CaV13 ICDI inh,ERp5 block
O=C(Cn1ccc([N+](=O)[O-])n1)N1CCCCC1,-12,5,-3,-6
C[C@H](CO)N1C[C@H](C)[C@@H](CN(C)S(=O)(=O)c2cn(C)cn2)Oc2ccc(NC(=O)c3ccncc3)cc2CC1=O,x,x,x,65*
Cc1cc(NC(=O)c2ccc(Br)c([N+](=O)[O-])c2)no1,64*,-5,4,2
COc1cccc(-c2ccc(NC(=O)C3CCCN(Cc4ccco4)C3)cc2)c1 (centres undefined),-14,0,-1,0
Cc1ccc2nc(-c3ccc(NS(=O)(=O)c4ccc(F)cc4)cc3)sc2c1,30*,-4,-3,x
O=C(C[C@@H]1CC[C@@H]2[C@H](COC[C@@H](O)CN2S(=O)(=O)c2ccccc2)O1)NCCN1CCCC1,x,x,x,43*
CCc1cccc(NC(=O)CC2Oc3ccccc3NC2=O)c1 (centres undefined),-7,2,-6,1
CC(C)(C)NC(=O)C(Cc1ccccc1)NS(=O)(=O)c1ccc2c(c1)CCC(=O)N2 (centres undefined),-7,7,-4,x
Nc1cccc2c1C(=O)N(c1ccccc1)C2=O,-18,1,+,0
CCCCCCc1cc2cc(S(=O)(=O)c3ccc(F)cc3)c(=O)oc2cc1O,-17,5,53*,8
Cc1cc(-n2c(=O)c(C#N)cc3c(=O)n4ccccc4nc32)no1,-21,-5,33*,x
O=[N+]([O-])c1ccc(N2CCCCCC2)c([N+](=O)[O-])c1,16,-4,x,x
N#Cc1cc([N+](=O)[O-])ccc1N1CCCC1,89*,0,-18,1
CNC[C@H]1Oc2ccc(NC(=O)Nc3cccc4ccccc34)cc2C(=O)N([C@H](C)CO)C[C@@H]1C,x,x,x,0
C[C@@H]1CN([C@@H](C)CO)C(=O)c2cc(NC(=O)Cc3ccccc3)ccc2O[C@@H]1CN(C)S(=O)(=O)c1cn(C)cn1,x,x,x,6
O=C(c1ccc(F)cc1)N1CC(=O)N2[C@@H](CO)[C@H](c3ccc(C#CC4CCCC4)cc3)[C@@H]2C1,x,x,x,0
CC[C@]12c3[nH]c4cc(-c5ccco5)ccc4c3CCN1C(=O)[C@@H](CC(=O)NCc1ccc(OC)c(OC)c1)C[C@@H]2C(=O)N1CCN(C(=O)C2CC2)CC1,-18,37*,-5,1
COC(=O)[C@H]1[C@H](CO)[C@H]2Cn3c(cccc3=O)[C@H]2N1C(=O)C1CCCCC1,x,x,x,-4
CC(C)NC(=O)Nc1ccc2c(c1)C(=O)N([C@H](C)CO)C[C@@H](C)[C@@H](CN(C)Cc1ccc3c(c1)OCO3)O2,x,x,x,0
CCOC(=O)Oc1c(OC)cc(C(=O)O[C@@H]2C[C@@H]3CN4CCc5c([nH]c6cc(OC)ccc56)[C@H]4C[C@@H]3[C@H](C(=O)OC)[C@H]2OC)cc1OC,1,35*,-5,u
O=C(CN1CCOCC1)N[C@@H]1CC[C@@H](CCNC(=O)C2CCCC2)O[C@H]1CO,x,x,x,-2
Cc1cccc2sc(NNC(=O)c3ccc(S(=O)(=O)N4CCc5ccccc5C4)cc3)nc12,0,x,-6,5
O=C1C2C(C(=O)N1CCc1ccccc1)C1C=CC2C12CC2 (centres undefined),2,1,-9,-5
Cc1noc(C)c1NC(=O)N(C)C[C@@H]1Oc2ccc(NC(=O)c3ccncc3)cc2C(=O)N([C@@H](C)CO)C[C@@H]1C,x,x,x,-5
Cc1ccc(S(=O)(=O)NCc2ccc3c(c2)OCO3)cc1C,36*,-7,0,4
SMILES,PvdQ acylase,PDI inh,CaV13 ICDI inh,ERp5 block
O=C(CCN1CCCCC1)NCC[C@@H]1CC[C@H](NC(=O)Cc2cccnc2)[C@@H](CO)O1,x,x,x,0
O=C1C2C(C(=O)N1Cc1ccco1)C1C=CC2C12CC2 (centres undefined),87*,-2,-4,x
Cc1cc(NC(=O)c2cc([N+](=O)[O-])cc([N+](=O)[O-])c2C)no1,88*,7,0,-8
O=S1(=O)CCOC[C@H](c2ccccc2)N1Cc1ccccc1,2,7,-3,5
CCCNC(=O)C[C@H]1C[C@H]2c3cc(NS(C)(=O)=O)ccc3O[C@H]2[C@@H](CO)O1,x,x,x,27*
COCCNC(=O)C[C@H]1C[C@@H]2c3cc(NC(=O)C4CCC4)ccc3O[C@@H]2[C@@H](CO)O1,x,x,x,-3
CCCCCCc1cc2cc(-c3nnc(-c4ccccc4O)o3)c(=O)oc2cc1O,6,-2,4,x
CC(=O)c1ccc(OCc2cc(C(=O)N3CCC(c4ccncc4)CC3)no2)cc1,-11,-1,-7,2
Cc1cccn2c(=O)c3cc(C(=O)NC4CCCC4)c(=N)n(CC4CCCO4)c3nc12 (centres undefined),-50,6,6,0
CCCC(c1nnnn1Cc1ccc(OC)cc1)N1CCC(C(N)=O)CC1 (centres undefined),-14,-4,-4,x
O=C(CCS(=O)(=O)c1ccccc1)N(CCCN1CCOCC1)c1nc2ccccc2s1,-13,38*,-6,-8
CCOCCCNc1nc2nc3ccc(C)cn3c(=O)c2cc1C(=O)NCC1CCCO1 (centres undefined),-76,3,+,4
C[C@@H]1CN([C@@H](C)CO)C(=O)c2cccc(NC(=O)C3CC3)c2O[C@H]1CN(C)Cc1ccc(-c2ccccc2)cc1,x,x,x,-1
C[C@H](CO)N1C[C@H](C)[C@H](CN(C)C(=O)Nc2ccccc2)Oc2ncc(-c3cc4ccccc4o3)cc2C1=O,x,x,x,1
CCC1(CC)NC(=O)N(CC(=O)OC(C)C(=O)Nc2ccc(NC(C)=O)cc2)C1=O (centres undefined),-16,0,-6,28*
O=c1cc(CSc2nnnn2-c2ccc(O)cc2)nc2sccn12,-12,39*,-2,0
CCOc1ccc(CNC2CCCc3ccccc32)cc1 (centres undefined),38*,6,4,8
O=[N+]([O-])c1ccc(N2CCCC2)nc1,39*,-14,-13,-1
COc1ccc(CN2[C@@H]3CN(C(=O)C4CC4)c4ccccc4[C@@H]3[C@@H]2CO)cc1,x,x,x,-2
Cc1cc(Cl)ccc1C1=CC(=O)C[C@H](c2ccc(F)cc2)C1,-10,2,-5,5
Cc1cccn2c(=O)c3cc(C(=O)NCCN4CCOCC4)c(=N)n(Cc4ccc(F)cc4)c3nc12,-18,16,102*,-2
CN1CCN(C2=C(Cl)C(=O)c3ccccc3C2=O)CC1,-11,41*,-7,0
COCCCOc1cc(NCc2ccccc2)c2ncn(C(C)C)c2c1,-1,6,122*,1
O=[N+]([O-])c1ccc(N2CCCCC2)nc1,39*,-3,-5,1

# Screening results from PubChem BioAssay.
